Inconclusive results are not listed. Activity calls are given as the source filed them. Unless noted, calls come from the whole dose curve; as a rule, active = well fitted curve in the direction sought with a large enough effect in the repeat runs; inconclusive = weak or mixed curves; inactive = no such curve, though single readings can be large; an effect the other way counts as inactive or inconclusive.
Assays:
[1] = qHTS assay for small molecule agonists of the p53 signaling pathway (AID 651631; calls by dose curve; note: nearly all actives have a fitted effect of over 15% in size)
Summary of the method: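 p53RE-bla HCT-116 cells; compounds 16 h, 37 °C; LiveBLAzer B/G FRET substrate 2 h RT; fluorescence intensity read-out, qHTS format.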

[2] = qHTS assay for small molecules that induce genotoxicity in human embryonic kidney cells expressing luciferase-tagged ATAD5 (AID 651632); note: nearly all actives have a fitted effect of over 15% in size
Summary of the method: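 Genotoxicity read-out via ATAD5-luciferase: HEK293T cells, 16 hr compound incubation at 37C, Amplite detection.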

[3] = qHTS assay for small molecule agonists of the p53 signaling pathway - cell viability (AID 651633; calls by dose curve;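 note: p53RE-bla HCT reporter cells with a stable beta-lactamase p53 reporter; series mostly up to about 83 µM; nearly all actives have a fitted effect of over 30% in size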)
Summary of the method: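 p53RE-bla cells, seeded at 4,000 per well and rested 5 h at 37 C/5% CO2, received compounds in DMSO for 16 h at 37 C. CellTiter-Glo was then added, and luminescence was read after 30 min at room temperature to gauge cytotoxicity.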

[4] = qHTS assay for small molecules that induce genotoxicity in human embryonic kidney cells expressing luciferase-tagged ATAD5 - cell viability (AID 651634; calls by dose curve; note: nearly all actives have a fitted effect of over 25% in size)
Summary of the method: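 Live-cell protease activity (CellTiter-Fluor, fluorescence) indicates viability. HEK293T cells with luciferase-tagged ATAD5; 15.5 hr compound treatment at 37C.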

[5] = qHTS assay for small molecule disruptors of the mitochondrial membrane potential - cell viability (AID 720634; calls by dose curve;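 note: human HepG2 liver cancer cells; series mostly up to about 83 µM; nearly all actives have a fitted effect of over 20% in size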)
Summary of the method: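 Human hepatoma HepG2 cells were treated for 1 hr with test chemicals, then given m-MPI dye and CellTiter-Glo. Cell viability reflects luminescence proportional to cellular ATP.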

[6] = qHTS assay for small molecule disruptors of the mitochondrial membrane potential (AID 720635)
Summary of the method: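 HepG2 cells (2,000/well) attached overnight at 37C, then took compound for 1 hr at 37C, 5% CO2. Mito-MPS dye was added for 30 min; fluorescence was read at 490/535 nm (monomers) and 540/590 nm (aggregates).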

[7] = qHTS assay to test for compound auto fluorescence at 590 nm (red) in HepG2 cells (AID 720674)
Summary of the method: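 Intrinsic compound fluorescence in the red window (Ex/Em 540/590 nm) is measured in attached HepG2 cells exposed for 1 hr, DMSO vehicle as baseline, benchmarked to Rose Bengal sodium.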

[8] = qHTS assay to test for compound auto fluorescence at 535 nm (green) in HepG2 cells (AID 720675)
[9] = qHTS assay to test for compound auto fluorescence at 460 nm (blue) in HEK293 cells (AID 720678)
Summary of the method: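 Cells were seeded and left to adhere for 4-5 hr at 37C. Compounds were then pin-transferred. After an overnight incubation at 37C under 5% CO2, intrinsic fluorescence at 405/460 nm was measured and referenced to triamterene.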

[10] = qHTS assay to test for compound auto fluorescence at 590 nm (red) in HEK293 cells (AID 720679)
Summary of the method: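 Each well held 2,000 HEK293 cells in medium containing 10% dialyzed FBS. Following 4-5 hr attachment at 37C, 23 nL test compound or DMSO was added; plates sat overnight, and red fluorescence (540/590nm) was recorded.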

[11] = qHTS assay to test for compound auto fluorescence at 535 nm (green) in HEK293 cells (AID 720680)
[12] = qHTS assay to test for compound auto fluorescence at 460 nm (blue) in HEK293 cell free culture (AID 720681)
Summary of the method: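 Test compounds were pinned into cell-free culture medium (DMEM with 10% FBS) and fluorescence was read directly at Ex/Em 405/460 nm. Signals were expressed as fluorescence equivalents of triamterene, with DMSO vehicle as control.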

[13] = qHTS assay to test for compound auto fluorescence at 535 nm (green) in HEK293 cell free culture (AID 720682)
Summary of the method: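 Cell-free medium (DMEM, 10% FBS) receives compound or DMSO by pintool. Plate read directly at Ex 485/Em 535 nm. Signal converted to fluorescein equivalency.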

[14] = qHTS assay to test for compound auto fluorescence at 590 nm (red) in HEK293 cell free culture (AID 720683)
Summary of the method: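 Tox21 10K library compounds were pinned into cell-free DMEM with 10% FBS and fluorescence was read at excitation 540 nm. Activity is expressed as Rose Bengal sodium equivalency.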

[15] = qHTS assay to test for compound auto fluorescence at 590 nm (red) in HepG2 cell free culture (AID 720684)
Summary of the method: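 Measured in medium alone (MEM containing 10% FBS) following pintool addition of compound; emission at 590 nm with 540 nm excitation, referenced to Rose Bengal sodium.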

[16] = qHTS assay to test for compound auto fluorescence at 460 nm (blue) in HepG2 cell free culture (AID 720685)
Summary of the method: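 Compound (23 nL) or DMSO pinned into cell-free MEM with 10% FBS; blue fluorescence read at 405/460 nm excitation/emission, expressed as auto-fluorescence equivalency to triamterene.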

[17] = qHTS assay to test for compound auto fluorescence at 535 nm (green) in HepG2 cell free culture (AID 720686)
[18] = qHTS assay to test for compound auto fluorescence at 460 nm (blue) in HepG2 cells (AID 720687)
Summary of the method: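 Cells (2,000/well in MEM with 10% FBS) attached overnight at 37 C, then were exposed to compound or DMSO for 1 hr at 37 C, 5% CO2. Fluorescence read at Ex/Em 405/460 nm, expressed as triamterene-equivalent signal.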

[19] = target: Glucocorticoid receptor (Homo sapiens) (UniProt P04150); assay: qHTS assay to identify small molecule agonists of the glucocorticoid receptor (GR) signaling pathway (AID 720691; active = well fitted activation curve with a large enough effect in the signal ratio in the repeat runs, not every such curve was filed as active; the % refers to the signal ratio)
Summary of the method: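 Beta-lactamase reporter activity, read as fluorescence intensity, was measured in GR-bla HeLa cells exposed to compounds for 18 h at 37 C and then loaded with LiveBLAzer B/G FRET substrate for 2 h at room temperature.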

[20] = target: Glucocorticoid receptor (Homo sapiens) (UniProt P04150); assay: qHTS assay to identify small molecule antagonists of the glucocorticoid receptor (GR) signaling pathway (AID 720692; active = well fitted inhibition curve with a large enough effect in the signal ratio in the repeat runs, not every such curve was filed as active; the % refers to the signal ratio)
Summary of the method: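 Fluorescence from cleaved LiveBLAzer B/G FRET substrate reports GRE-driven beta-lactamase in HeLa cells; compounds are tested against 5 nM dexamethasone (final) over 18 h at 37 C, substrate incubation 2 h at room temperature.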

Measured: Potency

Glucocorticoid receptor (Homo sapiens), sequence (P04150 whole entry, looked up): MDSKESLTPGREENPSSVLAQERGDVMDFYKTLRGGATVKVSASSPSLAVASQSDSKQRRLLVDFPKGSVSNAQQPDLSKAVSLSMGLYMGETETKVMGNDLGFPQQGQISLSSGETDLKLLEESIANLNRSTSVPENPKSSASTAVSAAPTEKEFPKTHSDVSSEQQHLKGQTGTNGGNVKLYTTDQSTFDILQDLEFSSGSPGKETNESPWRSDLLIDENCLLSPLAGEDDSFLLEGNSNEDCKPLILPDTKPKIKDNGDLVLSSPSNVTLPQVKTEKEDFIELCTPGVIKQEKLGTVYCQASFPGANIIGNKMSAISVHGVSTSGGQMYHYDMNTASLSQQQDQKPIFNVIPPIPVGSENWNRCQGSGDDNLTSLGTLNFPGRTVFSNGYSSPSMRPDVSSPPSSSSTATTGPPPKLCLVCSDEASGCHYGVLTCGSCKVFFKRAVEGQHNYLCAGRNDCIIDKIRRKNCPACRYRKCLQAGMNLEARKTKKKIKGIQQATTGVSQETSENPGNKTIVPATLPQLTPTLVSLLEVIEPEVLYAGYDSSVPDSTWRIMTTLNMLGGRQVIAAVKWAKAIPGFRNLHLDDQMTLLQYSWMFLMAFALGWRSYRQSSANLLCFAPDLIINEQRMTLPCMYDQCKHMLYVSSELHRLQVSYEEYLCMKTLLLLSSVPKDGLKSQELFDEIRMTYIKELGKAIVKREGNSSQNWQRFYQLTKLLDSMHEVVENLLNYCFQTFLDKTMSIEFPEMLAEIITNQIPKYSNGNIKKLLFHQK

C=CCOc1nc(OCC=C)nc(OCC=C)n1
inactive: all assays above

CCO[Si](C)(OCC)OCC
not listed: [19] | [20]
inactive: all other assays above

CCCc1ccc(N)cc1
not listed: [19] | [20]
inactive: all other assays above

CC(C)[N+](C)(C)CC(O)COc1cccc2ccccc12 (stereo not drawn)
not listed: [19]
inactive: all other assays above

CCCCCN(CCCCC)C(=O)C(CCC(=O)O)NC(=O)c1ccc(Cl)c(Cl)c1 (stereo not drawn)
not listed: [19]
inactive: all other assays above

Nc1nc2c(ncn2CCC(CO)CO)c(=O)[nH]1
inactive: all assays above

COc1ccc(NC(C)=O)cc1
not listed: [15] | [19]
inactive: all other assays above

CCCCCCCCCCCl
not listed: [20]
inactive: all other assays above

CCC(C(=O)NC(N)=O)c1ccccc1 (stereo not drawn)
inactive: all assays above

Cc1cc(C)c(NC(=O)CN(CC(=O)O)CC(=O)O)c(C)c1Br
not listed: [15] | [20]
inactive: all other assays above

OCCN1C[C@H](O)[C@@H](O)[C@H](O)[C@H]1CO
inactive: all assays above

CC12CCC(CC1=O)C2(C)C (stereo not drawn)
inactive: all assays above

CCC(=O)/C=C/c1ccc(OC)cc1
not listed: [20]
inactive: all other assays above

— PubChem BioAssay (Tox21)
